AmpC no deterg = blocks E. coli AmpC beta-lactamase in detergent-free assay; AmpC nitrocefin hydrolysis, absorbance 480 nm, 0.0001% Triton; 330,000 compounds, 0.52% hits; Potency, µM (top dose mostly 57.1 µM), actives largely listed as inhibitors; P00811; further: nearly all actives have a fitted effect of over 20% in size
Target sequence (P00811 whole entry, looked up): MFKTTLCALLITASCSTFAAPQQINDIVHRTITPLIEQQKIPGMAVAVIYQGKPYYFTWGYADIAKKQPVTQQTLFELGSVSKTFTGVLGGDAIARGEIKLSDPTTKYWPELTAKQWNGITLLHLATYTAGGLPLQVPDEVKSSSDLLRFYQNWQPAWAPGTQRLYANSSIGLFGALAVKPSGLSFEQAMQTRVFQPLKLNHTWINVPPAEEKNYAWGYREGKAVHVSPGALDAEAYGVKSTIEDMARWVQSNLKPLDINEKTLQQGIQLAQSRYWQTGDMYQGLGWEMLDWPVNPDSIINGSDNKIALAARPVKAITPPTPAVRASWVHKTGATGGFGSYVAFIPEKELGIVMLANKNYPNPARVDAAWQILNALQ
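AmpC (5.3 nM in the dispensed reagent) in 20 mM phosphate pH 7.0 with 0.01% (detergent screen) or 0.0001% Triton X-100 was preincubated with compounds for 15 min at room temperature. Nitrocefin was then added from an 800 uM solution, and hydrolysis was followed at 480 nm.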
FMDV antiviral = antivirals against foot and mouth disease virus. FMDV antiviral cell-based qHTS. Potency, µM (titrated, usually from 57.9 µM), hits mostly inhibitors. 410,000 compounds, 1.2% hits. AID 1159524; calls by dose curve; tested in HEK293T cells; further: read-out not given here; nearly all actives have a fitted effect of over 45% in size
AmpC inh detg = inhibitors of E. coli AmpC beta-lactamase with detergent; P00811; AmpC hydrolysis of nitrocefin, absorbance 480 nm, 0.01% Triton; Potency, µM (doses to about 114 µM), usual class: inhibitors; 370,000 compounds, 0.041% hits; AID 485294; further: nearly all actives have a fitted effect of over 25% in size
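AmpC (5.3 nM in the dispensed reagent) in 20 mM phosphate pH 7.0 with 0.01% (detergent screen) or 0.0001% Triton X-100 was preincubated with compounds for 15 min at room temperature. Nitrocefin was then added from an 800 uM solution, and hydrolysis was followed at 480 nm.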
HCV inhibitor = inhibitors of hepatitis C virus infection; Huh7.5.1 HCVcc-Cre infection, luciferase reporter, 44 h; Potency, µM (series often up to 41.8 µM), actives largely listed as inhibitors; 340,000 compounds, 3.4% hits; AID 651820
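HCVcc-Cre virus at an moi near 0.5 was added right after compound to cells cultured 4 h from seeding (1,000 cells/well). Luciferase activity was determined 44 h later, 15 min after substrate addition at RT.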
HCMV inh = blocks human cytomegalovirus replication; HFF cells, HCMV-luciferase reporter, 72 h; stronger effect = lower value; activity change, negative = inhibition, % at 57.5 µM; 410,000 compounds, 4.5% hits; AID 1259415; in the data active means activity change below about -60%; inconclusive means no clear call, values can overlap the other calls; inactive means above about -39%
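Two compound doses tested in HFFs infected with HCMV-luciferase, MOI 1 PFU/cell, 72 h at 37C. Lysate luminescence read with OneGlo; data normalized against buffer-only and 10uM Salinomycin inhibitor controls.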
Of the large screens only hits and unclear results are named; the others gave an inactive call. Only some compounds are listed: those with a hit (about 7.3% of all), similar ones and a draw of the others. Unless noted, the call rests on the fitted dose curve; in most records, active means well fitted curve in the direction sought with a large enough effect; inconclusive means small, poorly fitted or top-dose-only effect, or another doubt; inactive means no such curve, though single readings can be large; an effect the other way counts as inactive or inconclusive.

CCc1ccc(C(O)(CC(C)C)C(CN2CCOCC2)c2ccccc2)cc1 (stereo not drawn)	FMDV antiviral inconclusive, HCV inhibitor inconclusive, HCMV inh -90
O=C(NC1CCCCCC1)C(=S)N1CCOCC1	none
CN1N=C(C(=O)NC2CCCc3c2cnn3-c2ccc(F)cc2F)CCC1=O (stereo not drawn)	HCV inhibitor inconclusive
Cc1ccccc1NC(=NCCCN1CC1)Nc1ccccc1C	HCV inhibitor inconclusive, HCMV inh -77 (no result: AmpC no deterg, AmpC inh detg)
CC(C)(C)C(=O)NCCCc1nc2ccccc2n1CCCOc1ccc(Cl)cc1	FMDV antiviral 20µM, HCV inhibitor inconclusive, HCMV inh -84
CCS(=O)(=O)c1ncc(Cl)c(C(=O)Nc2c(C(=O)Nc3cccc(C)c3)oc3ccccc23)n1	none (no result: AmpC no deterg, HCV inhibitor)
O=C(c1n[nH]c(=O)c2ccccc12)N1CCN(c2ccc(F)cc2)CC1	FMDV antiviral inconclusive, AmpC inh detg inconclusive, HCMV inh -102.1
CC1=C(C(=O)OC2CCCC2)C(c2coc3ccccc3c2=O)C2=C(CC(C)(C)CC2=O)N1 (stereo not drawn)	none
CC(C)c1ccc(C2(C)NC(=O)N(C(C)C(=O)Nc3ccc(N4CCOCC4)cc3)C2=O)cc1 (stereo not drawn)	none
CCS(=O)(=O)N1CCN=C1SC(C)c1ccccc1 (stereo not drawn)	none
COc1ccc(OC)c(NC(=O)c2cc(S(=O)(=O)NCc3ccco3)ccc2F)c1	AmpC inh detg inconclusive, HCV inhibitor 25.1µM
COc1ccc(C)cc1-n1nnnc1SCc1cc(=O)n2cc(C)ccc2n1	FMDV antiviral 16µM, HCV inhibitor inconclusive, HCMV inh -72
O=C(Nc1ccc(N2CCN(C(=O)c3ccccc3F)CC2)cc1)c1cncc(Br)c1	FMDV antiviral 32µM, HCV inhibitor inconclusive, HCMV inh -90
Cc1cc(C)cc(-n2ccn(CC(=O)NCCc3ccccc3)c(=O)c2=O)c1	none
CCc1cc(-c2nnn(CCC3COCCO3)c2CC)cc(CC)c1-c1cn(Cc2ccc3ccccc3c2)nn1 (stereo not drawn)	FMDV antiviral inconclusive, HCMV inh -67.4 (no result: AmpC no deterg, AmpC inh detg, HCV inhibitor)
COc1ccc(CC(=O)NCc2ccc3c(c2)CCN3C(=O)c2ccc(Cl)cc2)cc1OC	FMDV antiviral inconclusive, HCMV inh -67 (no result: AmpC no deterg, HCV inhibitor)
O=C(Nc1ccc(Cl)cc1)N1CCN(c2ccc3nnc(-c4ccccc4)n3n2)CC1	HCMV inh -81 (no result: AmpC no deterg, HCV inhibitor)
CCc1cccc(CC)c1NC(=S)NCCc1ccc(O)c(O)c1	none
CCCCC1(CCCC)C(=O)NC(=Nc2cccc(C)c2)NC1=O	HCV inhibitor inconclusive, HCMV inh -61
O=[N+]([O-])c1cc(Cl)c(O)c2ncccc12	HCMV inh -98
Brc1ccc2ncnc(Nc3ccc(N4CCOCC4)cc3)c2c1	FMDV antiviral inconclusive, AmpC inh detg inconclusive, HCV inhibitor inconclusive, HCMV inh -82
COc1ccc(C(=O)NCC(=O)N2CCN(c3ccc(F)cc3)CC2)cc1	HCMV inh -64.0
C=C1C(=O)O[C@@H]2C[C@@H](C)[C@@H]3C=CC(=O)[C@@]3(C)[C@@H](OC(C)=O)[C@H]12	FMDV antiviral 3.2µM, HCV inhibitor 2.8µM, HCMV inh -99
Cc1nc(N)sc1-c1csc(Nc2ccc(Cl)cn2)n1	HCV inhibitor 8.9µM
CC(=O)c1ccc(NS(=O)(=O)c2cc(-c3cc(C)no3)ccc2C)cc1	none (no result: AmpC no deterg, HCV inhibitor)
CC(=O)c1ccc(-c2ccc(C(=O)N(C)c3c(N)n(Cc4ccccc4)c(=O)[nH]c3=O)o2)cc1	none
CCOc1ccc2oc(=O)cc(CN3CCN(C(=O)c4ccc(Cl)cc4)CC3)c2c1	HCMV inh -66.5 (no result: AmpC no deterg, HCV inhibitor)
O=S(=O)(Nc1ccc(Br)cc1)c1cccc2nonc12	none
CCC(CC)c1nn2c(N)c(/C=C3\C=Nc4ccccc43)c(=O)nc2s1	none
COc1ccc(CNC(=O)C2CCN(S(=O)(=O)N3CC(C)CC(C)C3)CC2)cc1 (stereo not drawn)	none
COc1cc2c(-c3ccc(O)cc3)nc3c(c(C)nn3-c3ccccc3)c2cc1OC	HCV inhibitor 11µM, HCMV inh -72
COc1ccc2c3c([nH]c2c1)[C@@H](CO)N(C(=O)CC1CC1)CC31CCN(Cc2ccncc2)CC1	HCMV inh -74 (no result: AmpC no deterg, FMDV antiviral, AmpC inh detg, HCV inhibitor)
c1cncc(CSc2ccc(-c3cccnc3)nn2)c1	none
c1ccc(N2CCN(c3ncnc4c3nc3n4CCCCC3)CC2)cc1	FMDV antiviral 10µM, HCMV inh -76 (no result: AmpC no deterg, HCV inhibitor)
COc1ccc(C(=O)Nc2ccccc2N2CCN(C(=O)c3ccccc3)CC2)cc1Br	HCV inhibitor 10µM
C(#Cc1c(-c2ccsc2)sc2ccccc12)c1ccsc1	HCV inhibitor inconclusive (no result: AmpC inh detg)
COc1cccc(N2CCN(C(=O)c3ccc(CS(=O)c4ccccc4C)o3)CC2)c1 (stereo not drawn)	none
CCc1cccc(NC(=O)Cn2c3[n+](c4ccc(C(F)(F)F)cc42)CCCCC3)c1	HCV inhibitor inconclusive, HCMV inh -64
CCS(=O)(=O)c1ncc(Cl)c(C(=O)Nc2ccccc2)n1	FMDV antiviral inconclusive, HCMV inh -103 (no result: AmpC no deterg, HCV inhibitor)
COc1cc2[nH]c(=O)n(CCC(=O)N3CCN(c4ccc(Cl)cc4)CC3)c(=O)c2cc1OC	none (no result: AmpC no deterg, HCV inhibitor)
CCC1C/C(=C\c2cc(OC)c(OC)cc2OC)C(=O)/C(=C/c2cc(OC)c(OC)cc2OC)C1 (stereo not drawn)	FMDV antiviral inconclusive, HCV inhibitor 7.08µM (no result: HCMV inh)
COc1ccc(/C=N/NC(=S)Nc2ccccc2)cc1COc1ccccc1F	AmpC no deterg 14µM (no result: FMDV antiviral)
CC1(C)CC(=O)C=C(c2ccccc2-c2cccc(C(N)=O)c2)C1=O	none (no result: AmpC no deterg, FMDV antiviral, AmpC inh detg, HCV inhibitor)
O=C1CCCC2=C1C(c1ccccc1)C1C(=O)c3ccccc3C1=N2 (stereo not drawn)	HCV inhibitor inconclusive
Cc1cc(C2CCCCC2)n(O)c(=O)c1	HCV inhibitor inconclusive, HCMV inh -78
Cc1sc2nc(SCCN(C)C)n(-c3ccccc3)c(=O)c2c1-c1ccc(F)cc1	HCV inhibitor 7.08µM, HCMV inh inconclusive
CCOc1ccc(NC(=O)CSc2nc(-c3cccs3)cc(C(F)(F)F)c2C#N)cc1	none (no result: AmpC no deterg, HCV inhibitor)
COc1cc(-c2nc3ccc4ccccc4c3c3c2CCC3)cc(OC)c1OC	FMDV antiviral inconclusive, HCV inhibitor 5.6µM
Nc1ccccc1S(=O)(=O)NCCCCc1ccccc1	HCMV inh -100
Fc1cccc(Nc2ncnc3c2cnn3-c2ccccc2)c1	HCV inhibitor inconclusive
Cc1ccc(NC(=O)CC(=O)c2ccc([N+](=O)[O-])cc2)cc1S(=O)(=O)Nc1cccc(Cl)c1	AmpC no deterg inconclusive, HCV inhibitor 10µM, HCMV inh inconclusive

Source: PubChem BioAssay (National Center for Advancing Translational Sciences (NCATS))
